The record followed here is ChEMBL document CHEMBL1961873, “Compounds: GSK PKIS; Assays: Nanosyn kinase panel” (2012).

Assay [1] addresses T1, Serine/threonine-protein kinase D2 (Homo sapiens) (UniProt Q9BZL6).
T1 sequence (whole entry): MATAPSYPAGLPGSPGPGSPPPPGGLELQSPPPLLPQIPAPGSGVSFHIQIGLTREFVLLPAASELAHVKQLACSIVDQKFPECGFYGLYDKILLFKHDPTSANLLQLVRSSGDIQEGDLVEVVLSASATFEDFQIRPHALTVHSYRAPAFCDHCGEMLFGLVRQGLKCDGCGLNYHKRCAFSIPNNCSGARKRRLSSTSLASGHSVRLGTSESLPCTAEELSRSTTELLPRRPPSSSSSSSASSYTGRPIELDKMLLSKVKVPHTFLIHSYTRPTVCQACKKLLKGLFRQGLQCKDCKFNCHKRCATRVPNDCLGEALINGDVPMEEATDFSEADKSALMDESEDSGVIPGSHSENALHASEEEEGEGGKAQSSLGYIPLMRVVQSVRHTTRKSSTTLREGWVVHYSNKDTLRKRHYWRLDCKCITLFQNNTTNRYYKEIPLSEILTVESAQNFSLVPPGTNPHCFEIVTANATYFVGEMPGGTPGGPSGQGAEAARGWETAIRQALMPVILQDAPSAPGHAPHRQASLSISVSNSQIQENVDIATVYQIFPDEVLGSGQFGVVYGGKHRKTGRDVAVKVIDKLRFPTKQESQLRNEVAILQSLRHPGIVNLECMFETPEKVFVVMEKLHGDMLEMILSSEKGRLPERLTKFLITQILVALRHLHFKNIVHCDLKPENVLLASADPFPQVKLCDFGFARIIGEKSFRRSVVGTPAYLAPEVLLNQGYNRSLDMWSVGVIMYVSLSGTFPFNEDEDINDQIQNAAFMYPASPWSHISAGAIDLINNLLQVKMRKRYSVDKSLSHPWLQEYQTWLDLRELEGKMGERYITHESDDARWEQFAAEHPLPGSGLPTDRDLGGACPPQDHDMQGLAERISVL
The conditions noted are these: at 1 µM.

The target of assay [2] is T2, Serine/threonine-protein kinase D3 (Homo sapiens) (UniProt O94806).
T2 sequence (whole entry): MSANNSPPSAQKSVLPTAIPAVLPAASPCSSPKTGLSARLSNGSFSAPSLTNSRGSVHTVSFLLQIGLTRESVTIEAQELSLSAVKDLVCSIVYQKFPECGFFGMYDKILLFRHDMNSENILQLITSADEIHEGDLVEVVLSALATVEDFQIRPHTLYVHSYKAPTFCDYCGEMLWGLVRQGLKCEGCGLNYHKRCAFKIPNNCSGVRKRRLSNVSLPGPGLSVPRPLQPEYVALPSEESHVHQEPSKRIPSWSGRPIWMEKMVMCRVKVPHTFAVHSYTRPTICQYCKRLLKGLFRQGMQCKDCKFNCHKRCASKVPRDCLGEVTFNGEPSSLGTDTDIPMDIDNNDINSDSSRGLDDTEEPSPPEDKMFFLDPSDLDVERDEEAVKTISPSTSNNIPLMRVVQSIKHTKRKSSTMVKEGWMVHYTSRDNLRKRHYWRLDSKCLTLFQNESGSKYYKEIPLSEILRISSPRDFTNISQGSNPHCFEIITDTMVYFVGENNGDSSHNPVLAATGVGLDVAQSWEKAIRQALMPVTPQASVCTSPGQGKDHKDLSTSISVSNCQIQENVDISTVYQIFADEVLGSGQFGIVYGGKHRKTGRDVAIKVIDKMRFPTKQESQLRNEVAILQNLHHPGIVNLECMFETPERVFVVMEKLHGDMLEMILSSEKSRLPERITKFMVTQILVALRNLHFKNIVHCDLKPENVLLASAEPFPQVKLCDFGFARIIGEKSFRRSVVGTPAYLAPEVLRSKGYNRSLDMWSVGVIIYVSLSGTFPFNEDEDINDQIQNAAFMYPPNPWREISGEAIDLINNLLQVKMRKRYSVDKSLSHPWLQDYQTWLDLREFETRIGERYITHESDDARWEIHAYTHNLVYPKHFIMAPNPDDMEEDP
The conditions noted are these: at 0.1 µM.

Assay [3] has as its target T2, Serine/threonine-protein kinase D3 (Homo sapiens). The conditions noted are these: at 1 µM.
Assay [4] has as its target T3, cGMP-dependent protein kinase 1 (Homo sapiens) (UniProt Q13976).
T3 sequence (whole entry): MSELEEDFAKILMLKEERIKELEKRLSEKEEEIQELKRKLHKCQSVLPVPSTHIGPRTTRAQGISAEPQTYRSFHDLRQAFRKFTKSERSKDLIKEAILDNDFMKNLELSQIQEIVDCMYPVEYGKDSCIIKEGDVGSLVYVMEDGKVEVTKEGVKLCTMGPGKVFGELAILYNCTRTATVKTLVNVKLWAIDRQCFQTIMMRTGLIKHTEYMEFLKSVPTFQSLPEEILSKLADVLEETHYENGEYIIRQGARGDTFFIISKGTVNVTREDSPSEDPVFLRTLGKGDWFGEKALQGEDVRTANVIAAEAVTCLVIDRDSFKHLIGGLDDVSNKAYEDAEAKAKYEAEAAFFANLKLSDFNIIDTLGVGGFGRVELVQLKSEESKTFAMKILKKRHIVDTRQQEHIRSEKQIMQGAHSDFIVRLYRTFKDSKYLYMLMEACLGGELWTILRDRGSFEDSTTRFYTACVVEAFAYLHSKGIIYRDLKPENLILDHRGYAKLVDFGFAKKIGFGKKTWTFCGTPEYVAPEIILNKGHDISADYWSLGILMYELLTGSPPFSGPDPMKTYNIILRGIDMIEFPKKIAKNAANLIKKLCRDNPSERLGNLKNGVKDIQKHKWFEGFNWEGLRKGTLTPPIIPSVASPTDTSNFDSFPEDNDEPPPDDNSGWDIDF
The conditions noted are these: at 0.1 µM.

Assay [5] deals with T3, cGMP-dependent protein kinase 1 (Homo sapiens). To be noted: at 1 µM.
Assay [6] concerns the target T4, cGMP-dependent protein kinase 2 (Homo sapiens) (UniProt Q13237).
T4 sequence (whole entry): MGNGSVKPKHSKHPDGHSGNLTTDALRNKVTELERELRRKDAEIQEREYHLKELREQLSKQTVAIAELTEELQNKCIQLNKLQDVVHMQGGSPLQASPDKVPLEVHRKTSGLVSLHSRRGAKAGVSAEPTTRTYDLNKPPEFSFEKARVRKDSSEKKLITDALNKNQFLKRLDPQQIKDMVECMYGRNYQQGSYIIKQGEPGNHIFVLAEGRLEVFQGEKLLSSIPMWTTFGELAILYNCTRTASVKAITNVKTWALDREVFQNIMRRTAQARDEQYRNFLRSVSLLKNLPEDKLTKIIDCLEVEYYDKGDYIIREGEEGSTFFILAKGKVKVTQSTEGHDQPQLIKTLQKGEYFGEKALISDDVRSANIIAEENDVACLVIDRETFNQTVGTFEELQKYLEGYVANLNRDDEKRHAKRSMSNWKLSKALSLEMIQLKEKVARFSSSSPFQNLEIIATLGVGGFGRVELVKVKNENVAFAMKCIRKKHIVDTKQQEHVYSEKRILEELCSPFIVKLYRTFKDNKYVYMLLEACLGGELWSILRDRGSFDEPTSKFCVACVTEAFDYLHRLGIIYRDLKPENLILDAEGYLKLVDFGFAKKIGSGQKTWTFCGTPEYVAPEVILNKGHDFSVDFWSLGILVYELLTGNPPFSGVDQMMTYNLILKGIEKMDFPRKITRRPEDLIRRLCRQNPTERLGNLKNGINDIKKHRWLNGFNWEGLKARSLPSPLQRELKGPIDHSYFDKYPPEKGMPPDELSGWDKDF
The conditions noted are these: at 0.1 µM.

The target of assay [7] is T4, cGMP-dependent protein kinase 2 (Homo sapiens). The conditions noted are these: at 1 µM.
Assay [8] deals with T5, cAMP-dependent protein kinase catalytic subunit PRKX (Homo sapiens) (UniProt P51817).
T5 sequence (whole entry): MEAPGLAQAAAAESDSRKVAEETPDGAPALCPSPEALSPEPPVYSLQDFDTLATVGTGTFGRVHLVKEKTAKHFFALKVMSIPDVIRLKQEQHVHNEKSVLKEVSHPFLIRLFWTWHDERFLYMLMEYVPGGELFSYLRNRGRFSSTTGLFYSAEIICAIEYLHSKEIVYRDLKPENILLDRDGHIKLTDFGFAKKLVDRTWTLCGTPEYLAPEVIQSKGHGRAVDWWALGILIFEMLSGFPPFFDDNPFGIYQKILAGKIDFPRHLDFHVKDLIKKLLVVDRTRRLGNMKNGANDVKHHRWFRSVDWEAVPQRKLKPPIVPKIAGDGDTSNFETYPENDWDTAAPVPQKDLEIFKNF
The conditions noted are these: at 0.1 µM.

Assay [9] addresses T5, cAMP-dependent protein kinase catalytic subunit PRKX (Homo sapiens). To be noted: at 1 µM.
Assay [10] has as its target Rho-associated protein kinase 1 (Homo sapiens) (UniProt Q13464). To be noted: at 0.1 µM.
For assay [11] the target is unchanged. The conditions noted are these: at 1 µM.
Assay [12] deals with Rho-associated protein kinase 2 (Homo sapiens) (UniProt O75116). The conditions noted are these: at 0.1 µM.
Sequence of Rho-associated protein kinase 2 (Homo sapiens) (O75116 whole entry, looked up): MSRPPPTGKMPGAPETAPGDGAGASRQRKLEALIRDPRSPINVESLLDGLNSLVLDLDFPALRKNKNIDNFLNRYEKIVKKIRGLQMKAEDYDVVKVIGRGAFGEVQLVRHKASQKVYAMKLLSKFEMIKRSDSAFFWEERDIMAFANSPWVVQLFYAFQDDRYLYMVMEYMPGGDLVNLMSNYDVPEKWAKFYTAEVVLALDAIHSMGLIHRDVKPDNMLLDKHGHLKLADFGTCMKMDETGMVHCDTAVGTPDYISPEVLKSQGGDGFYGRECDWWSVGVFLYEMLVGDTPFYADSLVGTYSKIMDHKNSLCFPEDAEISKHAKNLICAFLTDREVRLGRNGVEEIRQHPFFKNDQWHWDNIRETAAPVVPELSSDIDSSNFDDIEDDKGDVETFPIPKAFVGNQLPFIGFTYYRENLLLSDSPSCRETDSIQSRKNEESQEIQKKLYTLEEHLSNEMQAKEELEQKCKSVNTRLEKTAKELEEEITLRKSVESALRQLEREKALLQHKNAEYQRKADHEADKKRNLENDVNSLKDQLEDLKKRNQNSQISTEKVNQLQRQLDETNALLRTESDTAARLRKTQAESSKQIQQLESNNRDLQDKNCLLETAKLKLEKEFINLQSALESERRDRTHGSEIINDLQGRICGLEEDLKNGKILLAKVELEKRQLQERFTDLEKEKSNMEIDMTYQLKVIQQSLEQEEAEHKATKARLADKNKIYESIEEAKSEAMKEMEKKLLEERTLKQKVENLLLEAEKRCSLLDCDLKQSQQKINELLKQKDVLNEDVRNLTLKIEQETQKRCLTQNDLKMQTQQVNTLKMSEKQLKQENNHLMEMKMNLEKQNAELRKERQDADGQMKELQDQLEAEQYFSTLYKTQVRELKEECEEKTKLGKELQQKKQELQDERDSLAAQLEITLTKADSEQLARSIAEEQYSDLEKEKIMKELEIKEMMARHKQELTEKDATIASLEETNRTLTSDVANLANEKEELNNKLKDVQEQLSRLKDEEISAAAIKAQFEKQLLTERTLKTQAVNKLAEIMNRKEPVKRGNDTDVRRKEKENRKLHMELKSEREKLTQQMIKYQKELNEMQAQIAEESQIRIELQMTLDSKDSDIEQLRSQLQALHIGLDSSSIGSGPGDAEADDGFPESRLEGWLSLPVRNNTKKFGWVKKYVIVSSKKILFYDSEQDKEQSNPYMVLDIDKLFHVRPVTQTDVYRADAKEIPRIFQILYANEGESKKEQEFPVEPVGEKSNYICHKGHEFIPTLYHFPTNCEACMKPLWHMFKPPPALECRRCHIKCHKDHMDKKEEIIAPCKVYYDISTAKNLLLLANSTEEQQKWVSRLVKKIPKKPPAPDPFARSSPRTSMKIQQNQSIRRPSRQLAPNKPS
The target is the same in assay [13]. To be noted: at 1 µM.
For assay [14], the target named is Ribosomal protein S6 kinase alpha-1 (Homo sapiens) (UniProt Q15418). To be noted: at 0.1 µM.
Sequence of Ribosomal protein S6 kinase alpha-1 (Homo sapiens) (Q15418 whole entry): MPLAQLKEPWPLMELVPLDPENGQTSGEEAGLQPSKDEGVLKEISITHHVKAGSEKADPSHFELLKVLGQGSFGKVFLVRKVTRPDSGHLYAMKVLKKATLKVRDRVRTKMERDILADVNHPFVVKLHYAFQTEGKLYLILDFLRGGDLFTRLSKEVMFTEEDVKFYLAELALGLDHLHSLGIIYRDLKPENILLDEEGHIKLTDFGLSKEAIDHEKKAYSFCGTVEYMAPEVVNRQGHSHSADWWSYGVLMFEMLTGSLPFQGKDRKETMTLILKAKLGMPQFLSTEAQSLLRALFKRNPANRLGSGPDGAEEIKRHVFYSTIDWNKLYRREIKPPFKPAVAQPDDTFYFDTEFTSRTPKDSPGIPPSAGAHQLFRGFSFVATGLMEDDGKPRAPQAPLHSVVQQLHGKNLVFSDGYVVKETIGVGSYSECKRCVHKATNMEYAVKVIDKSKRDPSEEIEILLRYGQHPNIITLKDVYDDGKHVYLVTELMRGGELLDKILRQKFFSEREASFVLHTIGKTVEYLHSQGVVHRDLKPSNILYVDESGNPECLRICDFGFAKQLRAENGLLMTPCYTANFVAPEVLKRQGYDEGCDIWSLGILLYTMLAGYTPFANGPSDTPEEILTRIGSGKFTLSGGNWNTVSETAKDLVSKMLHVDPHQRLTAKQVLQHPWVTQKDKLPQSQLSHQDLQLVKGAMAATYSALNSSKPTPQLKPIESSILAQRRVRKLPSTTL
The target is the same in assay [15]. The conditions noted are these: at 1 µM.
Assay [16] concerns the target Ribosomal protein S6 kinase alpha-3 (Homo sapiens) (UniProt P51812). To be noted: at 0.1 µM.
For assay [17] the target is unchanged. The conditions noted are these: at 1 µM.
The target of assay [18] is Ribosomal protein S6 kinase alpha-2 (Homo sapiens) (UniProt Q15349). To be noted: at 0.1 µM.
Sequence of Ribosomal protein S6 kinase alpha-2 (Homo sapiens) (Q15349 whole entry): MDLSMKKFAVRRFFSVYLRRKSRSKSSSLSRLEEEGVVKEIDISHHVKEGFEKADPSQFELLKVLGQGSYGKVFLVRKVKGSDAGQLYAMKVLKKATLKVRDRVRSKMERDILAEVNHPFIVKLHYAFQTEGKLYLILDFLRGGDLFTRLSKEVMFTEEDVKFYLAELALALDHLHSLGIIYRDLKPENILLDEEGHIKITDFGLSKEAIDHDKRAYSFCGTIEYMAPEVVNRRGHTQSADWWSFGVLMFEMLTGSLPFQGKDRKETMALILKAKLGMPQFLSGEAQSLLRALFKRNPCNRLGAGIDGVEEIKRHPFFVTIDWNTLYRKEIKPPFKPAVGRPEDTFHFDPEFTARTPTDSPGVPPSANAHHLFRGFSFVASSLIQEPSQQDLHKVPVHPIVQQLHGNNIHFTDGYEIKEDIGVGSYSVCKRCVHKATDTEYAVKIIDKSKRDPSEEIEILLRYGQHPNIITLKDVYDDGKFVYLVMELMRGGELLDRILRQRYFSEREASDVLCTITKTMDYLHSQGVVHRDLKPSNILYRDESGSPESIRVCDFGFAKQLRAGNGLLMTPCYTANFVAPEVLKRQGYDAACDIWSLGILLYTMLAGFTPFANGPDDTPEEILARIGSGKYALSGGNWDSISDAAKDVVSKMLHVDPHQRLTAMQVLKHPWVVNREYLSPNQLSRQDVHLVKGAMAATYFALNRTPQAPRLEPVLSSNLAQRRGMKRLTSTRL
For assay [19] the target is unchanged. The conditions noted are these: at 1 µM.
Assay [20] has as its target Ribosomal protein S6 kinase alpha-6 (Homo sapiens) (UniProt Q9UK32). The conditions noted are these: at 0.1 µM.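 Further: reported value is the mean inhibition of RSK4, from the GSK PKIS kinase inhibitor screen.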

Sequence of Rho-associated protein kinase 1 (Homo sapiens) (Q13464 2-1354 limits assumed): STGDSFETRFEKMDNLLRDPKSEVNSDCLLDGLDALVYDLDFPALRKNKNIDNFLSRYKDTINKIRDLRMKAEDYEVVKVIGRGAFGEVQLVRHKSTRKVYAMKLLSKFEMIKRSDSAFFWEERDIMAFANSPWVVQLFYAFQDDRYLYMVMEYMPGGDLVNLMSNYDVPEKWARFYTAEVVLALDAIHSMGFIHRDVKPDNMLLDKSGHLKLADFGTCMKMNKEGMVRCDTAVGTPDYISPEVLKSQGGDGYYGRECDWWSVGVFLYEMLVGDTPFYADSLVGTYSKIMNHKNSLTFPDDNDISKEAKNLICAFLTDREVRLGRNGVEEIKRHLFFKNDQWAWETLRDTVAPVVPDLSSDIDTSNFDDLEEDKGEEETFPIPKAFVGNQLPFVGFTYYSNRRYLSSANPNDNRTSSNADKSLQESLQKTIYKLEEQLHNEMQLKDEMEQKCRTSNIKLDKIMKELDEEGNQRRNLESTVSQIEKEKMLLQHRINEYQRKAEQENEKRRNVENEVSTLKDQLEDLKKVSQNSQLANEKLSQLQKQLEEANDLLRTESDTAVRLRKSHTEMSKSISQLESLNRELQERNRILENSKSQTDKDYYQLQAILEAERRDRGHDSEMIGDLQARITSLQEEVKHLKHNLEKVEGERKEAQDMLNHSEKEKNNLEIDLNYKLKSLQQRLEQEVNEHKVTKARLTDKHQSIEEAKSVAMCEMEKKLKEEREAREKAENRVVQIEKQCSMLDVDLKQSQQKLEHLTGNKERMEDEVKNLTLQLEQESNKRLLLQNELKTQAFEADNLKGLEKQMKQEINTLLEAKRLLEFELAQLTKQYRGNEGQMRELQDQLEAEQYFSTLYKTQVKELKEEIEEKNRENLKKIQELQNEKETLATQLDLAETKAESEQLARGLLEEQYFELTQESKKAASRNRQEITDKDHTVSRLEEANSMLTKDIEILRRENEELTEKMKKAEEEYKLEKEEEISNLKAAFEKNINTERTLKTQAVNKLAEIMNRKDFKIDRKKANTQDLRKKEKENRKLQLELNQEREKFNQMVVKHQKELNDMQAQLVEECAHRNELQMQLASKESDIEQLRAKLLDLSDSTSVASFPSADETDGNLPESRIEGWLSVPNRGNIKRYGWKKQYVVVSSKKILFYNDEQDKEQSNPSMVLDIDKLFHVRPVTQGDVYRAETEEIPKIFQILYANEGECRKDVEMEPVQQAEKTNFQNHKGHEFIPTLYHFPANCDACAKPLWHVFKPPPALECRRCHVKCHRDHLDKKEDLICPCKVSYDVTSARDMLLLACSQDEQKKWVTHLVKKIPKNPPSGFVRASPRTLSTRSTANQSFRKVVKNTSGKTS
Sequence of Ribosomal protein S6 kinase alpha-6 (Homo sapiens) (Q9UK32 whole entry): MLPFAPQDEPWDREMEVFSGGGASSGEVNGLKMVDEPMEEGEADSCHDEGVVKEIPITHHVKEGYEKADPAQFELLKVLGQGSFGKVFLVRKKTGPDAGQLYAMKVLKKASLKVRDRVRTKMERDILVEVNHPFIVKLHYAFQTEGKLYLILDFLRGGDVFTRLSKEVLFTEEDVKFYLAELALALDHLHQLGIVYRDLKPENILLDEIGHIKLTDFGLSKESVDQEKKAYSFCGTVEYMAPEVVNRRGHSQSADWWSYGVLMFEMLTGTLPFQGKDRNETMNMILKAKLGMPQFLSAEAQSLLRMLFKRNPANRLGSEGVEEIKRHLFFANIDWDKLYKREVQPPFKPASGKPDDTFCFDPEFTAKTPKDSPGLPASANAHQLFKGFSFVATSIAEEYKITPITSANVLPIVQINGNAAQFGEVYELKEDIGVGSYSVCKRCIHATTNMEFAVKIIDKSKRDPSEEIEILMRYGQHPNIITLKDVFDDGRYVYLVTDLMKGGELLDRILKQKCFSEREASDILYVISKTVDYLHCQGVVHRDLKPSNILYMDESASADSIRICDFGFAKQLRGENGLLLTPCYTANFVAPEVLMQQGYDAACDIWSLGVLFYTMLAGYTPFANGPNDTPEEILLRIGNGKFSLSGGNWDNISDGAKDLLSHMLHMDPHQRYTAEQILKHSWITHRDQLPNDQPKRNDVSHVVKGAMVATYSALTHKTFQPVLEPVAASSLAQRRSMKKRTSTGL

As for `Fc1cccc(COc2ccc(Nc3ncnc4sc(-c5cccs5)cc34)cc2Cl)c1`, the inhibition was -1.2% in [1]; -0.65% in assay [2]; -0.35% in assay [3]; 1.57% in assay [4]; 1.96% in assay [5]; 0.03% in assay [6]. The inhibition was 0.73% in [7]; 0.64% in assay [8]; 0.87% in assay [9]; 1.73% in [10]; 2.28% in assay [11]; 0.99% in [12]. The inhibition in [13] is 1.7%; in [14] it was -0.29%; in [15] it was -0.48%; in assay [16], -1.22%; in assay [17], -0.28%; in [18] it was 0.38%. The inhibition in assay [19] is 1.25%; in assay [20], -0.01%.

Consider `COc1ccc(COc2ccc(Cc3cnc(N)nc3N)cc2OC)cc1`, for which the inhibition in assay [1] was 4.2%; in [2], 0.01%; in [3], 2.56%; in assay [4] it was 4.15%; in [5] it was 3.2%; in assay [6] it was 2.89%. Moreover, the inhibition in assay [7] came out at 3.2%; in assay [8], 2.09%; in assay [9], 1.07%; in [10], 2.35%; in assay [11], 2.94%; in assay [12], 1.54%. The inhibition in [13] was -1.22%; in assay [14], 1.36%; in assay [15], -1.81%; in assay [16], 0.78%; in assay [17], -0.8%; in [18], 0.01%. Also, the inhibition in assay [19] was -1%; in assay [20] it was 0.69%.

For `Cc1nnc(-c2ccc(C)c(-c3ccc(C(=O)Nc4cccc(C#N)c4)cc3)c2)o1`, the inhibition is 3.13% in assay [1]; 2.37% in [2]; 3.16% in assay [3]; 0.21% in [4]; 2.16% in assay [5]; 1.21% in assay [6]. For the same compound, the inhibition in [7] was 3.35%; in [8], 0.63%; in assay [9] it was 1.68%; in assay [10] it was -0.21%; in assay [11] it was 0.62%; in assay [12], -0.03%. The inhibition in assay [13] was 3.81%; in assay [14], 1.66%; in assay [15], 3.77%; in [16] it was 1.23%; in assay [17], 2.97%; in assay [18], 0.46%. The inhibition turned out to be 2.89% in assay [19] and 0% in [20].

The inhibition is the drop in the measured response relative to a control, in per cent.
